E coli growth-1: E. coli growth inhibition. Escherichia coli growth, OD600, 23 h; hits give low values. 330,000 compounds, 0.21% hits. OD600 absorbance (test concentration not listed);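 active = OD600 absorbance below the run mean of sample wells minus 3.6 SD, in any replicate, cut at about 0.56 in these data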
phage Ecoli inh: E. coli growth loss with phage present. growth absorbance. inhibition, % at 11.9 µM. 360,000 compounds, 0.26% hits; in the data active = inhibition above about 11%
Tat transport: blocks Tat-dependent protein export in E. coli | 340,000 compounds, 0.036% hits | AID 488895 | E. coli MC4100 TorA-mCherry Tat export, fluorescence | inhibition, % at 10 µM;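 active = mean replicate inhibition at least 50% and at least half of replicates individually reaching 50%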;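 note: exported cargo escapes ClpAP degradation while cytoplasmic cargo is degraded and loses fluorescence; 0% = median of neutral control wells and 100% = median of NaSCN control wells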
AddAB inh: less growth of phage-infected E. coli with AddAB; E. coli expressing H. pylori AddAB, absorbance growth; inhibition, % at 11.9 µM; 330,000 compounds, 0.29% hits; in the data active = inhibition above about 12%;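 note: 0% = vehicle wells of infected cells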
E coli growth-2: counter-screen for AddAB inhibitors: E. coli growth inhibition. E. coli V3065 growth, OD600 absorbance, 18 h. 330,000 compounds, 0.27% hits. AID 449728. inhibition, % at 11.9 µM;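 active = inhibition above the campaign's mean inhibition across all tested compounds plus 3 SD, cut at about 9.9% in these data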;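 note: uninfected addAB+ strain grown without phage in ampicillin broth; 0% = DMSO wells and 100% = ciprofloxacin 0.95 µg/ml wells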
RecBCD conf: growth loss of phage-infected V66 E. coli, RecBCD confirmation screen. inhibition, % at 11.9 µM. 890 compounds, 45% hits. E. coli V66 + T4 2- phage, growth OD. shares compounds with phage Ecoli inh;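 active = mean inhibition over triplicates exceeding the hit threshold derived in the original primary screen, cut at about 11% in these data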
Ecoli viability: inhibits E. coli viability, flagging RecBCD hits as nonselective | shares compounds with phage Ecoli inh | inhibition, % at 11.9 µM | absorbance (OD) growth | 890 compounds, 29% hits; in the data active = inhibition above about 20%;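 note: E. coli strain V66 grown with compound alone and no phage infection; 0% = bacteria with DMSO vehicle only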
AddAB counter: growth loss of phage-infected AddAB E. coli, RecBCD counter-screen; shares compounds with phage Ecoli inh; E. coli expressing H. pylori AddAB + T4 phage, OD growth; gene 2 mutant T4, recBCD-deleted host; inhibition, % at 11.9 µM; 890 compounds, 45% hits;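 active = mean inhibition above the solvent-only control wells' mean plus 3 SD, cut at about 22% in these data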;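 note: higher means less bacterial growth from phage killing when AddAB is blocked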
* hit, by the source's call; u = inconclusive; x = no result shown. Compounds with a hit are over-represented: about 0.5% of the library has one in this group of screens.

SMILES	E coli growth-1	phage Ecoli inh	Tat transport	AddAB inh	E coli growth-2	RecBCD conf	Ecoli viability	AddAB counter
O=C(O)c1ccc(NC(=S)NCc2ccccc2)cc1	0.67	1.2	-7.9	2.8	0.3	x	x	x
FC(F)(F)c1ccc(NC(=S)NCc2ccccc2)cc1	0.531	11.3*	-7.4	10.4	9.5	6.2	6.8	7.6
Nc1nonc1-n1nnc(C(=O)N/N=C/c2cc(Br)ccc2O)c1CNc1ccccc1	x	12.2*	-3.7	5.4	-0.3	7.7	9.6	10.8
O=C(NNC(=O)c1cc(-c2cccnc2)nc2ccccc12)Nc1ccc(Cl)cc1	0.524*	13.3*	-2.4	8.1	5.7	8.6	9.1	1.8
Cc1cc(=O)[nH]c(NN=Cc2ccccn2)n1	0.533	x	x	x	x	x	x	x
Cc1noc(C)c1NC(=O)N(C)CC1Oc2ccc(NS(=O)(=O)c3cn(C)cn3)cc2C(=O)N(C(C)CO)CC1C (configuration not stated)	0.678	x	x	x	x	x	x	x
O=C(NC(c1ccccc1)C1CC1C(=O)O)OCc1ccccc1 (configuration not stated)	0.635	x	x	x	x	x	x	x
CCOc1ccc(NC(=O)Nc2ccc3nsnc3c2)cc1	0.652	11.2*	-10.6	5.0	2.5	5.4	5.5	-1.3
Cc1ccnc(NC(c2ccccc2)c2ccc3cccnc3c2O)c1 (configuration not stated)	0.721	17.1*	-3.1	x	x	8.7	13.7	14.7
CN(C)S(=O)(=O)c1ccc(C(=O)NCC(=O)NN=Cc2ccccc2Cl)cc1	0.65	x	x	x	x	x	x	x
Cc1cc(C)c(S(=O)(=O)N/N=C/c2ccc([N+](=O)[O-])o2)c(C)c1	x	3.3	1.7	x	x	x	x	x
Cc1ccc(NC(=O)NNC(=O)c2cc3ccccc3cc2O)c(C)c1	0.703	11.7*	2.0	11.4	10.4*	7.1	8.4	6.8
O=C(NCc1cccnc1)Nc1ccc(Cl)c(Cl)c1	0.589	1.2	-5.0	3.9	1.6	x	x	x
O=C(Cc1cnn(-c2ccccc2)c1)c1ccc(O)c(O)c1O	0.637	11.3*	12.2	12.0	8.1	1.6	4.5	10.0
O=C(Nc1ccccc1F)c1ccc([N+](=O)[O-])s1	0.567	2.4	u	3.4	3.6	x	x	x
Nc1nc(N)c2cc(CNc3ccc(Cl)c(Cl)c3)ccc2n1	x	57.6*	x	x	x	41.2*	36.3*	72.9*
CC1C(=O)OCC1NC(=O)OCc1ccccc1 (configuration not stated)	0.701	x	x	x	x	x	x	x
O=C(N/N=C/c1cc2c3c(c1O)CCCN3CCC2)c1ccccc1O	x	24.9*	-5.7	x	x	10.4	14.1	14.4
Cc1c(Cc2ccc3c(c2)OCO3)sc(NC(=O)C(C)(C)C)c1C#N	0.791	100.1*	-2.2	0.2	-0.6	-1.5	-1.5	-1.2
COc1ccc(C=NNC(=O)c2ccc(Cn3cc([N+](=O)[O-])cn3)o2)cc1O	0.781	x	x	x	x	x	x	x
O=C(CCCc1ccccc1)NCc1cn2ccsc2n1	0.73	96.2*	6.5	-3.5	0.7	-1.8	-0.7	3.9
CCCC(=O)NCCCCNC(=O)CCC	0.696	2.1	-3.6	-2.4	-3.0	x	x	x
Cc1cc(=O)[nH]c(NN=Cc2ccc(-c3ccc(F)cc3)o2)n1	0.68	x	x	x	x	x	x	x
CC(C)NC(=O)N(C)CC1Oc2c(NS(=O)(=O)c3cccs3)cccc2C(=O)N(C(C)CO)CC1C (configuration not stated)	0.607	x	x	x	x	x	x	x
O=C(COc1ccc(C=NNC(=O)c2ccncc2)cc1)Nc1ccccc1	0.666	x	x	x	x	x	x	x
Cc1cc2cc(CCNC(=O)c3cccs3)c(=O)[nH]c2cc1C	0.689	14.1*	-9.2	11.4	7.4	5.5	6.3	8.4
Cc1ccc2ccc(C(Nc3ccccc3)c3ccc(Cl)cc3)c(O)c2n1 (configuration not stated)	x	11.8*	x	x	x	0.9	2.8	2.4
COc1cc(C=NNC(=O)c2cc(C3CC3)[nH]n2)ccc1O	0.652	x	x	x	x	x	x	x
CC1(C)S[C@@H]2[C@H](NC(=O)[C@H](N)c3ccccc3)C(=O)N2[C@H]1C(=O)OC1OC(=O)c2ccccc21 (some centres not stated)	x	21.4*	-12.6	-1.4	0.8	29.5*	53.0*	14.6
CNCCCCOc1ccccc1-c1ccccc1	0.637	21.1*	2.4	-1.2	-0.8	-0.2	1.6	4.1
